Source: PubChem (Broad Institute)
This excerpt belongs to a sample that is enriched for hits.
Tg IFNy HTS – blocks Toxoplasma gondii growth in the presence of IFN-gamma. Toxoplasma gondii growth in IFN-gamma-treated host cells; stronger effect = lower value. activity change, negative = inhibition, % (no concentration beside the values). actives 3.8% (n = 69,000); in the data active means activity change below about -70%, passing the limit was not always enough;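 further: host cells are HeLa cells infected with Toxoplasma gondii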
Numbers without * were called inactive; i = inactive; ! = a repeat was not active.

SMILES | Tg IFNy HTS
COc1ccc(-c2nc3c(s2)CN(C(=O)Nc2cc(C)ccc2OC)CC3)cc1 | -41.3
Cc1cc(C(=O)N2CC[C@@H]3OCCN(Cc4ccncc4)[C@@H]3C2)c(C)o1 | -17.6
CCCC(=O)N1CCc2c([nH]c3ccccc23)C1c1ccc(C)cc1 (stereo not drawn) | -49.3
O=C(C1CCCCC1)N1CC2(C1)[C@@H](c1ccccc1)[C@H](CO)N2C(=O)c1cccnc1 | -44.6
O=C(O)[C@H]1C[C@@H](C(=O)NC2CC2)CN(C(=O)c2cccc(Cl)c2Cl)C1 | -8.4
COc1ccccc1-c1ccc2c(c1)[C@H]1[C@H](CCN1S(=O)(=O)c1ccc(C)cc1)[C@@H](CO)N2 | -63.3
COc1ccc([C@H]2C/C=C\C[C@H](c3ccc4c(c3)OCO4)NC(=O)CCC(=O)N2)c(OC)c1 | -30.9
Fc1cccc(CN(Cc2cncn2Cc2ccccc2)CC2CCCO2)c1 (stereo not drawn) | -92.9*
CN1C(=N)N(c2nc(N(C)C)nc(N(C)C)n2)CC1=O | 28.3
Cc1sc(-c2ccsc2)nc1-c1ccc(-c2ccccc2F)cc1 | 32.4
C=COCC(F)(F)F | 19.0
Cc1noc(C)c1CCNc1ncc(-c2cccs2)c(-c2ccsc2)n1 | -19.6
CC1(C)C(=O)C=C[C@@]2(C)C1C=C[C@]1(C)C2CC[C@@]2(C)[C@H](c3ccoc3)OC(=O)[C@H]3O[C@]321 (stereo partly drawn) | -85.7*
CC(C)=CC(=O)N1C[C@H](O)[C@@H](N2CCN(C)CC2)C1 | -19.9
O=C(NCCCc1ccccc1)c1nc(Nc2ccccc2)c2ccccc2n1 | -45.6
C[C@H](CO)N1C[C@H](C)[C@@H](CN(C)S(=O)(=O)c2cccc(C#N)c2)OCc2ccccc2-c2ccccc2C1=O | -24.5
O=C(Cc1ccccc1)N1CCC2(CC1)Nc1ccc(Cl)cc1-n1cccc12 | 60.7
COc1ccc(-c2nc3c(s2)CN(S(=O)(=O)c2c(C)cc(C)cc2C)CC3)cc1 | 4.5
CCOc1ccc(-c2nc(Cn3nnc(C(=O)Nc4ccccc4)c3C)c(C)o2)cc1 | -55.5
CCOC(=O)c1nc(NCCc2c[nH]c3ccc(OC)cc23)c2c(C)noc2n1 | 80.6
COCCN1C(=O)N(C(C)C)C(=O)C12CCN(Cc1cccc(Oc3ccc(Cl)cc3)c1)CC2 | -44.9
COCC(=O)Nc1cccc(-c2ccc3c(c2)OCO3)c1 | 37.8
COc1ccc(-c2ncnc3c2c(C(=O)N2CCCC2)c2ccccn23)cc1 | -50.4
CC(C)Cc1cc(CNc2ncnc3sc4c(c23)CCNC4)no1 | 7.5
CC(CNC1CCCCC1)OC(=O)c1ccccc1 (stereo not drawn) | -31.2
SMILES | Tg IFNy HTS
COc1ccc(S(=O)(=O)Nc2ccc3c(c2)C(=O)N([C@@H](C)CO)C[C@H](C)[C@@H](CN(C)S(=O)(=O)c2ccc(Cl)cc2)OCCCC[C@H](C)O3)cc1 | -129.6*
Cn1ncc2c3ccccc3n(CC(=O)N3CCN(c4ncccn4)CC3)c2c1=O | 130.2
CCc1nc(N)nc(N)c1-c1ccc(Cl)cc1 | -95.2*
CC(C)(O)C#Cc1ccc(C(=O)N2CCC(c3ccccc3Cl)C2)o1 (stereo not drawn) | 18.2
Cc1ccc(C2c3[nH]c4ccccc4c3CCN2C(=O)c2ccc(N(C)C)cc2)cc1 (stereo not drawn) | -118.7*
CCCCOc1ccc(S(=O)(=O)N(Cc2ccccc2)Cc2ccccc2)cc1 | -27.5
CCO[C@@H]1CCN(S(=O)(=O)N(C)C)[C@@H]2CCO[C@H]21 | -82.5*
Cc1ccsc1C1Nc2ccccc2C2c3[nH]c4ccccc4c3CCN12 (stereo not drawn) | 177.9
COCC12CCCOC1CCN(Cc1ccc3c(c1)OCO3)C2 (stereo not drawn) | 0.6
FC(F)(F)c1ccc(-c2cc(NC3CCNCC3)nc3[nH]ccc23)nc1 | -3.2
O=S(=O)(NCCc1csc(-c2ccc(F)cc2)n1)c1ccc(F)cc1F | -31.6
COc1cccc(NC(=O)N2CCc3nc(-c4ccc(C)cc4)sc3C2)c1 | -121.2*
Cc1noc(CN2CCOc3c(O)cc(-c4ccc(C)s4)cc3C2)n1 | 0.4
COC(=O)c1cc(C)nc2c1c(=O)nc(SCc1nc(-c3ccccc3Cl)oc1C)n2C1CC1 | i
O=C(NC1CCCCCC1)c1nc(Nc2ccccc2)c2ccccc2n1 | -85.1*
COC(=O)c1cc(S(=O)(=O)Nc2cc(S(=O)(=O)N(C)C)ccc2C)oc1C | 25.3
Cc1cc(Br)cc(Cl)c1OC(=O)c1ccno1 | 23.5
COc1cccc(-n2c(=O)c(C(=O)NCc3ccc(F)cc3F)c(O)c3cccnc32)c1 | 50.0
